Screens: PubChem BioAssay, several laboratories
Sampled rows, rich in hits. Any-hit rate of the full collection: about 3.8%.
PfHsp90 yeast 2 = inhibits growth of yeast expressing Plasmodium falciparum Hsp90. hit rate 0.32% among 310,000. S. cerevisiae expressing PfHsp90, BacTiter-Glo ATP, 48 h; yeast lacking PDR1 and PDR3 efflux regulators. AID 504621. inhibition, % at 9.4 µM;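 active = every replicate shows inhibition above about 80%, whatever the replicate mean, limit read from the data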
TIM10 inh = TIM10 yeast growth inhibition; S. cerevisiae TIM10 strain growth, BacTiter-Glo luminescence, 24 h; inhibition, % at 10 µM; hit rate 1.4% among 330,000;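 active = inhibition of 40% or more at the single tested concentration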;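 also: wild-type TIM10 isogenic control strain grown at permissive 25 °C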
tim10-1 inh = inhibits growth of tim10-1 mutant yeast. hit rate 2.2% among 330,000. AID 463190. inhibition, % at 20 µM. S. cerevisiae tim10-1 ts strain growth, BacTiter-Glo, 24 h;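 active = inhibition of at least 40%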;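 also: mutant grown at 25 °C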
Beta2AR agonist = activates human beta-2 adrenergic receptor causing internalization; Am2.2-beta2AR cells, FAP receptor internalization, flow cytometry; response, % (no concentration beside the values); hit rate 0.43% among 340,000; AID 504454;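 active = response above a set limit, near 3 SD of response in nonfluorescent compounds, cut at about 42% in these data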
Target sequence (P07550 whole entry, looked up): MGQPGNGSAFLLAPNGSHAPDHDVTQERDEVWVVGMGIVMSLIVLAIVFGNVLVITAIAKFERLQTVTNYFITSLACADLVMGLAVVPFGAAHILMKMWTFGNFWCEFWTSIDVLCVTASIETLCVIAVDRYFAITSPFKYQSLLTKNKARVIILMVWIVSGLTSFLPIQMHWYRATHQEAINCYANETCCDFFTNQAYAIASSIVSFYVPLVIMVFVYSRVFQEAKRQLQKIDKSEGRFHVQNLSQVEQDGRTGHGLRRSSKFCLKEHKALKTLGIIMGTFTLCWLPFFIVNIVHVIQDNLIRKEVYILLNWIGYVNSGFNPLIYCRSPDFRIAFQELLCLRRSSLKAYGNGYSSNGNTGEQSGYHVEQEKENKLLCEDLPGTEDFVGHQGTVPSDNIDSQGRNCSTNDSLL
tim23-1 inh = inhibits growth of tim23-1 mutant yeast; S. cerevisiae tim23-1 growth, BacTiter-Glo luminescence, 24 h; inhibition, % at 20 µM; hit rate 1.3% among 330,000;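 active = growth inhibition of the mutant yeast at or above 50%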;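 also: temperature-sensitive mutant grown at 25 °C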
tim23-1 conf = confirmation of tim23-1 mutant yeast growth inhibitors. shares compounds with tim23-1 inh. S. cerevisiae tim23-1 growth, BacTiter-Glo luminescence, 24 h. inhibition, % at 20 µM. hit rate 83% among 4,400. AID 463218;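 active = inhibition above about 39% in either of two replicate wells at 20 µM, limit read from the data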;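 also: temperature-sensitive tim23-1 mutant grown at 25 °C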
Large screens that a line does not name were inactive (follow-up assays come after a bar, where shown).

CCCCC(=O)NC(c1ccc(N(C)C)cc1)c1ccc2cccnc2c1O (centres undefined)	tim23-1 inh 53.7 | tim23-1 conf 52.5
COc1ccc(N2C(=O)c3ccccc3C2=O)cc1	none
CCc1nc(N2CCN(C(=O)CCl)CC2)c2c3c(sc2n1)CC(C)CC3 (centres undefined)	tim23-1 inh 55 | tim23-1 conf inactive
O=C1OC(c2ccccc2)=N/C1=C\C=C\c1ccco1	tim23-1 inh 82 | tim23-1 conf 81
Cc1cc(N2CCCCCC2)n2nc(C)c(-c3ccccc3)c2n1	tim23-1 inh 57 | tim23-1 conf 51
COc1ccc(C(=O)Nc2nc3ccccc3s2)c(OC)c1	tim23-1 inh 63 | tim23-1 conf 75
COc1ccccc1C1CC(=O)Oc2cc(C)c(Cl)c(C)c21 (centres undefined)	tim23-1 inh 52 | tim23-1 conf 41
Cc1ccc2nc(-c3cccnc3)c(NC3CCCCC3)n2c1	none
C[C@@]12C(=O)Nc3ccccc3C(=O)N1[C@H]1c3cc(Cl)ccc3OC[C@@H]1[C@@H]2c1ccccc1	none
COc1ccc(CN2C[C@]3(CO)O[C@@H](CO)C[C@@H]3S2(=O)=O)cc1	none
C[C@@H]1C(c2cccc(Cl)c2)=NN(c2ccc(Br)cc2)[C@H]1C(=O)N1CCOC1=O	tim23-1 inh 52 | tim23-1 conf 38
Cn1c(C(=O)NCCc2c[nH]c3ccccc23)cc2sccc21	tim23-1 inh 57 | tim23-1 conf 57
CN(C1CCCCC1)S(=O)(=O)c1ccc(C(=O)N2CCN(c3nc4ccccc4s3)CC2)cc1	none
c1ccc(Nc2nc(-c3cccs3)cs2)nc1	tim23-1 inh 57 | tim23-1 conf inactive
O=C(C#Cc1ccccc1)Nc1cccc(F)c1	tim23-1 inh 54.1 | tim23-1 conf 52.5
CC[C@]1(C(=O)OC)[C@H]2C(=O)N(C)C(=O)[C@H]2[C@H]2CN(C)C(=NC3CCCCC3)N21	none
CC(C)COC(=O)c1cccc2c1-c1ccccc1/C2=N\O	none
CC(=O)Nc1ccc(NC(=S)NC(=O)C2CCCC2)cc1	none
Cc1c(NS(=O)(=O)c2cccs2)cccc1-c1nc2cccnc2s1	tim23-1 inh 59 | tim23-1 conf 56
C#CCn1c2ccccc2c2nc3ccccc3nc21	none
CCN(C(=S)NC(=O)c1ccccc1Br)C1CCCCC1	tim23-1 inh 58 | tim23-1 conf 44
CC[C@@]1(c2ccccc2)C(=O)N(C(=O)OC)N1C(=O)OC	none
CCOC(=O)c1nnsc1NC(=O)Nc1ccc(OC)cc1	tim23-1 inh 84 | tim23-1 conf inactive
Cc1ccc(NC2CCCN(C(=O)CSc3ccncc3)C2)cc1C (centres undefined)	none
N#Cc1cccc(C(=O)Nc2ccc(S(=O)(=O)Nc3nccs3)cc2)c1	none
COc1ccc(NC(=O)CN(C)CC(=O)NC2CCC(C)CC2)cc1 (centres undefined)	none
Cc1ccccc1NS(=O)(=O)c1ccc(C(=O)N2CCN(S(=O)(=O)c3ccccc3)CC2)cc1	none
COc1ccccc1C1CC(=O)Oc2cc(C)c(Br)c(C)c21 (centres undefined)	tim23-1 inh 60 | tim23-1 conf 42
NC(=O)c1cc(S(=O)(=O)N2CCN(c3ccc([N+](=O)[O-])cc3)CC2)cs1	none
Cn1c(=NC(=O)CCl)sc2ccccc21	tim23-1 inh 57 | tim23-1 conf inactive
CCCN(CC(=O)Nc1ccccc1C)C(=O)CCCNC(=O)c1ccc(Cl)cc1	none (no result: PfHsp90 yeast 2)
O=C(CN1C(=O)c2ccccc2S1(=O)=O)Nc1cc(S(=O)(=O)N2CCCCC2)ccc1Cl	none
Cc1ccc(-c2cc(-c3ccccc3)no2)c(O)c1	none (no result: TIM10 inh, tim10-1 inh, tim23-1 inh)
CCCCN(C(=O)c1ccc2c(c1)OCO2)c1c(N)n(CCCC)c(=O)[nH]c1=O	tim23-1 inh 52 (no result: PfHsp90 yeast 2) | tim23-1 conf 53
CCCCN(C(=O)c1ccc(C)cc1)c1c(N)n(CCC)c(=O)[nH]c1=O	tim23-1 inh 53 | tim23-1 conf 54
O=C(COC(=O)C12CC3CC(CC(Cl)(C3)C1)C2)Nc1ccccc1	tim23-1 inh 54 | tim23-1 conf 46
O=C(N/N=C/c1cccc(Oc2ccccc2)c1)c1ccccc1F	tim23-1 inh 50 (no result: PfHsp90 yeast 2) | tim23-1 conf 46
COc1ccc(-c2cn3cccnc3n2)cc1NC(=O)C(C)C	none
